TexasRed fluor – alters Texas Red total fluorescence, flagging assay interference | 280,000 compounds, 0.29% hits | Potency, µM (series often up to 106 µM) | TRb/SRC2 Texas Red total fluorescence interference; active = well fitted curve in either direction with a large enough effect; inconclusive = small, poorly fitted or top-dose-only effect
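Flags fluorescent or light-absorbing compounds by total fluorescence, S + 2P, at 555 nm excitation and 632 nm emission. Mixture: 20 nM Texas Red SRC2 peptide, 0.6 uM human TRb LBD, 1 uM T3, 5% DMSO; compound exposure 5 h at ambient temperature.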
TRb SRC2 PPI – inhibitors of human thyroid hormone receptor beta-SRC2 interaction; 280,000 compounds, 0.065% hits; TRbeta-SRC2 peptide binding, fluorescence polarization; receptor liganded with 1 µM T3; P10828; AID 1469; Potency, µM (doses to about 106 µM), most hits filed as inhibitors; note: nearly all actives have a fitted effect of over 50% in size
Target sequence (P10828 whole entry, looked up): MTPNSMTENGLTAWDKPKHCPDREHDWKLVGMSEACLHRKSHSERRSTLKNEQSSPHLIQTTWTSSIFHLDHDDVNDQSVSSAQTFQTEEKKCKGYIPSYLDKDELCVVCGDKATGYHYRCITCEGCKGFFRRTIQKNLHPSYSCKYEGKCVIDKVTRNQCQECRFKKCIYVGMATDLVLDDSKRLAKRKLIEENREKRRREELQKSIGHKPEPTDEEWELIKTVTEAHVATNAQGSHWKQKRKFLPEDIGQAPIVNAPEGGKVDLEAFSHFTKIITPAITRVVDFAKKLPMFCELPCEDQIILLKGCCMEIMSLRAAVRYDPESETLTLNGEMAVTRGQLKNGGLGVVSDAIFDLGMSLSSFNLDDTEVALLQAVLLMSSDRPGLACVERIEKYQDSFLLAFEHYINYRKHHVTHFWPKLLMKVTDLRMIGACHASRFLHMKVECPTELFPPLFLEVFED
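Assay buffer: 20 mM Tris-HCl, 100 mM NaCl, 10% glycerol, 1 mM EDTA, 0.01% NP-40, 1 mM DTT, 1 uM T3, 5% DMSO; TRb LBD 0.6 uM, Texas Red SRC2 20 nM; FP after 5 hr.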
Tau fluor cs – counter-screen for tau fibril formation inhibitors | 280,000 compounds, 0.93% hits | tau K18 P301L Alexa594 fluorescence, heparin fibrillization | Potency, µM (doses to about 57.7 µM); note: nearly all actives have a fitted effect of over 55% in size
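Human K18 P301L tau (15 uM unlabeled plus 0.24 uM Alexa 594-labeled, final) in 100 mM sodium acetate pH 7 was mixed with compound and 20 uM heparin and incubated 6 hr at 37 C.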
Tau ThT inhib – blocks human tau fibril formation measured by thioflavin T | P10636 | recombinant tau K18 P301L, heparin-induced fibrillization, ThT fluorescence | Potency, µM (series often up to 57.4 µM), hits mostly inhibitors | 270,000 compounds, 2.1% hits; note: nearly all actives have a fitted effect of over 55% in size
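Fibril formation assay: tau K18 P301L at 15 uM with trace Alexa 594 label, heparin inducer 20 uM, pH 7 sodium acetate buffer, 37 C for 6 hr; endpoint ThT signal.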
Tau fibril FP – inhibitors of human tau fibril formation. P10636. K18 P301L tau heparin fibrillization, Alexa594 FP, 6 h. Potency, µM (titrated, usually from 57.7 µM), actives largely listed as inhibitors. 280,000 compounds, 0.39% hits; note: nearly all actives have a fitted effect of over 55% in size
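Heparin (20 uM) drove fibril formation of recombinant tau K18 P301L, 15 uM unlabeled with 0.24 uM Alexa 594 label, for 6 hr at 37 C in 100 mM sodium acetate pH 7. Fluorescence polarization (555/632 nm) read 1 hr after 30 uM ThT.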
PNC inhibitor – perinucleolar compartment assembly inhibition; PC3M PTB-GFP, PNC prevalence imaging, 16 h; stronger effect = lower value; activity change (PNC), negative = inhibition, % at 10 µM; 140,000 compounds, 3.1% hits; AID 2417;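 active = readout at or below -70, meaning at least 70% loss of cells showing the perinucleolar compartment, a nuclear body marking cancer cells; inconclusive = readout between -30 and a set limit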
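Compounds are pinned in duplicate onto adhered PC3M cells stably expressing GFP-tagged PTB and incubated 16 h at 37 C. Cells are then fixed, nuclei stained with Hoechst, and PNC-positive cells counted.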
Large screens that a line does not name were inactive; [ ] = remark or other dose. Shown are actives, neighbours in structure and some others; about 4.6% of the full set was active somewhere. Unless noted, calls come from the whole dose curve; as a rule, active = well fitted curve in the direction sought with a large enough effect; inconclusive = small, poorly fitted or top-dose-only effect, or another doubt; inactive = no such curve, though single readings can be large; an effect the other way counts as inactive or inconclusive.

C=CCNc1sc(C(=O)c2ccccc2)c(N)c1C#N	none
Cn1c(SCC(=O)c2ccccc2)nnc1-c1cccnc1	PNC inhibitor inconclusive
O=C(O)c1n[nH]c2c1CCCCC2	PNC inhibitor -89
NC(=S)N=Nc1c(O)[nH]c2c(Br)cc(Br)cc12	Tau ThT inhib 7.9µM (no result: PNC inhibitor)
COc1ccc(CC(=O)Nc2ccc3nc(Nc4cccc(Cl)c4)cc(C)c3c2)cc1	Tau fluor cs 4.47µM[quencher], Tau ThT inhib inconclusive, Tau fibril FP inconclusive (no result: PNC inhibitor)
COc1ccc(-c2nc(NC(=O)c3ccc(OCC(=O)Nc4ccc(F)cc4)c(OC)c3)sc2C)cc1	none
Cc1cccc(CNc2cc(-c3ccc(N(C)C)cc3)ncn2)c1	Tau fluor cs inconclusive, Tau ThT inhib inconclusive, Tau fibril FP inconclusive (no result: PNC inhibitor)
CSCCCNC(=O)c1ccc(OC2CCN(C(=O)c3cccnc3)CC2)cc1	none (no result: PNC inhibitor)
O=C(c1cc(-c2cccs2)on1)N1CCN(c2ccc(F)cc2)CC1	none
Cc1cnc(C)c(N2CCC(C(=O)NCc3cccs3)CC2)n1	PNC inhibitor -127
O=C(COC(=O)C1CC(O)CN1S(=O)(=O)c1ccc(Cl)cc1)c1ccccc1 (stereo not drawn)	TexasRed fluor 0.11µM[quencher]
O=C1c2cccc3c(N4CCCCC4)ccc(c23)C(=O)N1c1ccccn1	Tau ThT inhib inconclusive
Cc1c(Cc2ccccc2)sc(/N=C/c2c(O)ccc3ccccc23)c1C(N)=O	Tau fluor cs 32µM[quencher], Tau ThT inhib 28µM, Tau fibril FP inconclusive, PNC inhibitor inconclusive
CC1=CC(=O)C=C(C)C1=NOC(=O)/C=C\c1ccccc1	Tau ThT inhib 16µM, Tau fibril FP inconclusive
CCCS(=O)(=O)N1CCCC(C(=O)NCCc2ccc(OC)c(OC)c2)C1 (stereo not drawn)	PNC inhibitor -92
Cc1cccc(C2=NN(c3ccccc3)[C@H](CO)[C@H]2c2ccc(F)cc2)c1	Tau fluor cs 32µM[quencher], Tau ThT inhib inconclusive, Tau fibril FP inconclusive (no result: PNC inhibitor)
CC(C)(C)C(=O)Cn1nc(Cl)nc1Cl	none (no result: PNC inhibitor)
COc1ccccc1CN1C(=O)CCC1(C)C(=O)NC1CCCCCC1 (stereo not drawn)	PNC inhibitor inconclusive
Cc1csc(NC(=O)c2nc3nc(C)cc(C)n3n2)n1	PNC inhibitor -95
Cc1ccc(-c2csc(-c3c[nH]c4ccccc34)n2)c(C)c1	Tau fluor cs 10µM[quencher], Tau ThT inhib 14µM, Tau fibril FP inconclusive, PNC inhibitor inconclusive
Cc1c(C(=O)Nc2ccncc2)sc2nc(-c3ccccc3)cn12	none
CCn1c2ccccc2c2cc(NC(=O)c3cc(OC)cc(OC)c3)ccc21	Tau fluor cs inconclusive, Tau ThT inhib inconclusive, PNC inhibitor -97
C(=C\c1ccccc1)/C=N/Nc1nc2ccccc2[nH]1	Tau fluor cs inconclusive, Tau ThT inhib 7.9µM
OCC(CO)(CO)N=Cc1c(O)ccc2ccccc12	TRb SRC2 PPI inconclusive, Tau fluor cs inconclusive, Tau ThT inhib 25µM, Tau fibril FP inconclusive
CCN1CCN(CC(=O)Nc2ccc(Cl)c(S(=O)(=O)N(C)C)c2)CC1	none (no result: PNC inhibitor)
O=[N+]([O-])c1cc2oc3c(c2c(C=NCc2ccncc2)c1O)CCCC3	Tau fluor cs inconclusive, Tau ThT inhib 10µM, Tau fibril FP inconclusive
Cc1ccc(Sc2cc(NCCCO)c([N+](=O)[O-])c3nonc23)cc1	none (no result: Tau ThT inhib, PNC inhibitor)
N#Cc1c(C(F)(F)F)cc(-c2cccs2)nc1SCc1ccc(F)cc1	Tau fibril FP inconclusive (no result: PNC inhibitor)
COc1ccc(NS(=O)(=O)c2cccc(C(=O)N/N=C/c3cn(-c4ccccc4)nc3-c3ccccc3)c2)cc1	Tau fibril FP inconclusive (no result: PNC inhibitor)
COc1cc(/C=N/NC(=O)c2cc(-c3cccs3)nc3ccccc23)ccc1O	Tau fluor cs 17.8µM[quencher], Tau ThT inhib inconclusive (no result: PNC inhibitor)
CN(C)c1ccc(/C=C2/C=C(c3ccc4c(c3)CCCC4)OC2=O)cc1	Tau fluor cs inconclusive, Tau ThT inhib 3.2µM, Tau fibril FP inconclusive (no result: PNC inhibitor)
CCOC(=O)c1cc(-c2ccccc2)sc1NC(=O)c1ccc(OC)cc1	none
